Experimental data taken from PubChem BioAssay AID623994 (NMMLSC, 2012).
Potency and affinity values are given separately. Activity calls are given as the source filed them.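 Rule for the calls: active = compounds whose fitted concentration for half the maximal dye retention is below 100 µM; inactive = the rest.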

molecular target: Multidrug resistance protein CDR2 (Candida albicans (strain SC5314 / ATCC MYA-2876)) (UniProt P78595); test: blockers of Nile Red efflux by Candida CDR2 – S. cerevisiae AD1-8u, singleplex, Cherry Pick2 set, dose response (AID 623994); conditions: S. cerevisiae AD1-8u expressing CaCDR2, Nile Red efflux; series mostly up to 100 µM; Nile Red retention, efflux inhibition: at the top concentration
Sequence (P78595 whole entry, looked up): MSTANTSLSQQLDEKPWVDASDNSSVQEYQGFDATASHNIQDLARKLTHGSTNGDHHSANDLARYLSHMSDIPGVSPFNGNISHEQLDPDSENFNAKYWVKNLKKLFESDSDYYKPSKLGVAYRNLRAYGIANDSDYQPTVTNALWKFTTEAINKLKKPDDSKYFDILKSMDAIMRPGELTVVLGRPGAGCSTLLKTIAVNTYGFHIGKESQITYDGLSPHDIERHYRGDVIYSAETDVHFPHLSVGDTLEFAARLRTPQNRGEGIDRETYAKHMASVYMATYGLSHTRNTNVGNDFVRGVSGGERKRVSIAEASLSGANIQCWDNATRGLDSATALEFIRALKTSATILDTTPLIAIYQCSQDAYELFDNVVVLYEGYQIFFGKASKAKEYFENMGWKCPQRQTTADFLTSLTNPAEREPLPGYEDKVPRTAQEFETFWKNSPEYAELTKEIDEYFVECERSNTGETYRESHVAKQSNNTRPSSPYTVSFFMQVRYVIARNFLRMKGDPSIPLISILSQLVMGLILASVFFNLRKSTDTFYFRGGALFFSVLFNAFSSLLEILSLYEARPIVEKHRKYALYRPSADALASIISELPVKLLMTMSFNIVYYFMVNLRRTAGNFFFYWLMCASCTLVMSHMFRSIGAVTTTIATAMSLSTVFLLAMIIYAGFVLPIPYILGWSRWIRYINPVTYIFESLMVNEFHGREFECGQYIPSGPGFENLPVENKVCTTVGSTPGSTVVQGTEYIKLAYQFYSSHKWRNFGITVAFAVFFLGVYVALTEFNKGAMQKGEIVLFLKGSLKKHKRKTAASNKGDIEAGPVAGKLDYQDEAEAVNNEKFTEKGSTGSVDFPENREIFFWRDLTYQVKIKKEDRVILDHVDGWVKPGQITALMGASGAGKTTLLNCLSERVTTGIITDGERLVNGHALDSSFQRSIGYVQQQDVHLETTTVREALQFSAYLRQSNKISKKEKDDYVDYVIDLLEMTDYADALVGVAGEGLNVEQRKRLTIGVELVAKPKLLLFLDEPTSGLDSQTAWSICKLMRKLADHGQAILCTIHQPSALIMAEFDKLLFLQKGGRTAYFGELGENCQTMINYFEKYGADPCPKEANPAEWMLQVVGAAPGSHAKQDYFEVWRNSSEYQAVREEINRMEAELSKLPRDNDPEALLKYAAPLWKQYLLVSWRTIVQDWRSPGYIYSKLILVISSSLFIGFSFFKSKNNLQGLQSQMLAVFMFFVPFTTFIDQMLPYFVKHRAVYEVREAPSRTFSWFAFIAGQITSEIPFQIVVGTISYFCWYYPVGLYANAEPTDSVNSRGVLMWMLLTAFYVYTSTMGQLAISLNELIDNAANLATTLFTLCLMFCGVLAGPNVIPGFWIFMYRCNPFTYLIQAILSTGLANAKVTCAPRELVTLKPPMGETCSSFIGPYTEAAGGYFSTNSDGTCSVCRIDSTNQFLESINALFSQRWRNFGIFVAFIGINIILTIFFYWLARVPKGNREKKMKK

Row | SMILES | Nile Red retention, efflux inhibition | outcome
1 | Cc1ccc(-c2c[n+](CC(=O)N3c4ccccc4Sc4ccccc43)c3n2CCC3)cc1 | -3.96% (inactive) | 
2 | O=C(c1ccoc1)N1CCC2(CC1)Oc1ccc(F)cc1C(=O)C21CC(c2ccc(Cl)cc2)=NO1 (stereo not given) | -6.86% (inactive) | 
3 | CCCCCc1cc(=O)oc2c(C(CCN3CCCC(C)C3)c3ccc(N(C)C)cc3)c(OC)cc(OC)c12 (stereo not given) | 369% (inactive) | 
4 | OCCN1CCN(CC/C=C2/c3ccccc3Sc3ccc(C(F)(F)F)cc32)CC1 | 27.4% (inactive) | 
5 | Cc1ccc(CNC(=O)C2CCC(CNc3nc(=S)[nH]c4ccccc34)CC2)cc1 (stereo not given) | 6.63% (inactive) | 
6 | COc1ccc(O)c(C(=O)c2cnc3c(c2)CN(C)C(=O)N3)c1 | -9.23% (inactive) | 
7 | O=C(c1ccc2c(c1)OCO2)N1CCC2(CC1)Oc1ccc(F)cc1C(=O)C21CC(c2ccc(Cl)cc2)=NO1 (stereo not given) | -1.29% (inactive) | 
8 | CCCCNC(=O)C1CCC(CNc2nc(=S)[nH]c3ccccc23)CC1 (stereo not given) | -0.88% (inactive) | 
9 | O=C(Nc1ccccc1)C1=C[C@@H](c2ccc(Br)cc2)C[C@@H](OCCCCO)O1 | 10.3% (inactive) | 
10 | Cc1ccc(O)c(C(=O)c2cnc3c(c2)CN(CCC(C)C)C(=O)N3)c1 |  | inactive
11 | C[C@@]12C(=O)Nc3ccc(Cl)cc3C(=O)N1[C@H]1c3cc(Cl)ccc3OC[C@@H]1[C@@H]2c1ccccc1 | -9.04% (inactive) | 
12 | CCOc1cccc2sc(NC(=O)c3ccc(Br)s3)nc12 | -2.33% (inactive) | 
13 | CC(C)C(=O)N1CCC2(CC1)Oc1ccc(Cl)cc1C(=O)C21CC(c2ccc(Cl)cc2)=NO1 (stereo not given) | -1.31% (inactive) | 
14 | O=C(C[n+]1cc(-c2ccc(F)cc2)n2c1CCC2)N1c2ccccc2Sc2ccccc21 | -4.27% (inactive) | 
15 | CCCCN1Cc2cc(C(=O)c3cc(OC)ccc3O)cnc2NC1=O | 12.2% (inactive) | 
